# Results reported in the supplement of paper PMC6555819.
# Columns and labels:
# Assay in all cases: PBM binding z-score (relative to random genomic background probes); higher = stronger binding; sequences stand for … in GC…GCGATTGACAGCGTAGAATGAAGG
# [1] = tested on: FXR:RXRa (NR concentration 270 nM, RXRa partner concentration 90 nM)
# Summary of the method: (§1)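 Custom Agilent 4×180K protein-binding microarrays carried double-stranded probes. Their 34-nt variable regions held direct-repeat seeds, single-nucleotide variants, half-site ablations and random human genomic background sequences. Arrays were incubated 1 h with ligand-free nuclear receptor dimers in PBS pH 7.4, 2% milk, 0.02% Triton X-100, 1 mM DTT, 0.2 mg/mL BSA and 0.4 mg/ml salmon testes DNA. Antibodies against each partner (one per run) detected binding, and scanned fluorescence was regression-normalized. Binding z-scores use random background probes as reference.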
# [2] = tested on: LXRa:RXRa (NR concentration 270 nM, RXRa partner concentration 90 nM)
# Summary of the method: as §1
# [3] = tested on: LXRa homodimer (NR concentration 270 nM)
# Summary of the method: as §1
# [4] = tested on: LXRb homodimer (NR concentration 270 nM)
# Summary of the method: as §1
# [5] = tested on: PPARa:RXRa (NR concentration 270 nM, RXRa partner concentration 90 nM)
# Summary of the method: as §1
# [6] = tested on: PPARg:RXRa (NR concentration 180 nM, RXRa partner concentration 90 nM)
# Summary of the method: as §1
# [7] = tested on: PPARg:RXRa 270nM:90nM, anti-RXR (NR concentration 270 nM, RXRa partner concentration 90 nM)
# Summary of the method: as §1
# [8] = tested on: PPARg:RXRa 30nM:10nM, anti-RXR (NR concentration 30 nM, RXRa partner concentration 10 nM)
# Summary of the method: as §1
# [9] = tested on: PPARg:RXRa 90nM:30nM, anti-RXR (NR concentration 90 nM, RXRa partner concentration 30 nM)
# Summary of the method: as §1
# [10] = tested on: PPARg:RXRa DBDmut IVT, anti-RXR (DBD mutation: RXRa K156A/R161A, NR concentration 270 nM, RXRa partner concentration 90 nM)
# Summary of the method: as §1
# [11] = tested on: PPARg:RXRa IVT, anti-PPARg (NR concentration 270 nM, RXRa partner concentration 90 nM)
# Summary of the method: as §1
# [12] = tested on: PPARg DBDmut:RXRa IVT, anti-PPARg (DBD mutation: PPARg1 K132A/R137A, NR concentration 270 nM, RXRa partner concentration 90 nM)
# Summary of the method: as §1
# [13] = tested on: PPARg DBDmut IVT, anti-PPARg (DBD mutation: PPARg1 K132A/R137A, NR concentration 270 nM)
# Summary of the method: as §1
# [14] = tested on: PPARg homodimer (NR concentration 180 nM)
# Summary of the method: as §1
# [15] = tested on: PXR:RXRa (NR concentration 270 nM, RXRa partner concentration 90 nM)
# Summary of the method: as §1
# [16] = tested on: PXR homodimer (NR concentration 270 nM)
# Summary of the method: as §1
# [17] = tested on: RARa:RXR (NR concentration 270 nM, RXRa partner concentration 90 nM)
# Summary of the method: as §1
# [18] = tested on: RARa homodimer (NR concentration 270 nM)
# Summary of the method: as §1
# [19] = tested on: RARb:RXRa (NR concentration 270 nM, RXRa partner concentration 90 nM)
# Summary of the method: as §1
Sequence,PBM binding z-score [1],PBM binding z-score [2],PBM binding z-score [3],PBM binding z-score [4],PBM binding z-score [5],PBM binding z-score [6],PBM binding z-score [7],PBM binding z-score [8],PBM binding z-score [9],PBM binding z-score [10],PBM binding z-score [11],PBM binding z-score [12],PBM binding z-score [13],PBM binding z-score [14],PBM binding z-score [15],PBM binding z-score [16],PBM binding z-score [17],PBM binding z-score [18],PBM binding z-score [19]
AGTCGGAGGACAAAGGTCAGAGCTACGCCAGTGA,3.97,4.34,1.6,0.26,5.01,7.55,7.07,5.94,7.56,0.569,3.68,0.374,-0.0334,3.93,3.98,0.166,5.06,1.59,4.31
ATATGTAGGTTATCGGGTCATTCATTTTGCGCAT,3.17,3.12,1.9,1.4,5.09,7.3,6.11,3.77,5.76,7.75,7.84,5.27,4.21,4.1,3.39,1.23,3.75,2.1,2.43
CTCGAAAGGTCGTGGTCAGGTGAGTATACCAAAC,5.9,4.27,0.0394,0.247,5.02,3.26,4.6,1.21,3.34,0.883,2.33,-0.0163,0.484,2.21,3.61,0.127,4.47,0.777,4.04
ATCGAAAGGTCGTGAAGTGAGTATACAGAAAGGC,4.52,3.75,0.493,0.774,4.76,3.21,3.51,1.42,2.63,0.0713,1.76,1.63,1.88,1.75,2.66,0.278,3.39,1.2,3.73
CCTACTGGGCCATTAAGAGGTCATTGATCATATG,2.62,4.19,6.58,0.0638,3.94,2.19,3.06,0.745,2,4.25,4.13,0.259,0.0479,2.02,4.48,1.79,4.14,0.836,2.94
CCTACTGGGCCACGAAAGGGCATTGATTCAGTGA,-0.208,0.621,-0.166,-1.21,1.7,1.78,1.95,0.197,0.806,5.38,5.14,0.311,0.299,-0.0604,0.616,-0.539,0.471,-0.24,1.69
CCTTACGGGTCACTTACAGGTTATAGCATTTGGA,4.84,4.49,0.907,0.66,4.62,3.07,3.73,1.27,2.84,3.22,3.45,0.739,0.78,2.43,3.37,0.26,4.24,1.28,3.65
CCTACTGGGCCACGAAAGGTGATTGATTCAGTGA,-0.0481,0.0469,-0.496,-0.883,1.75,2.08,1.68,0.232,0.958,5.14,5.37,-0.117,-0.709,0.352,0.0244,-0.433,0.698,-0.285,0.929
CAAAATAGGTCAAGAGGTCAAAGTCCGCTTCCCG,7.64,6.57,6.23,2.46,6.57,9.42,8.19,6.55,8.11,7.42,7.83,2.31,1.62,5.84,6.31,2.24,7.5,2.71,5.7
GTACCAAGGTGAATAGGTCGTTGATGAGTAGGCG,0.835,0.771,-0.075,-0.364,2.08,1.61,1.8,0.486,1.17,1.99,2.78,0.41,0.294,1.84,0.719,-0.224,1.72,0.00144,1.94
TCTAGTTGGTCACGGGGGTCACACACGACGGGTA,5.12,4.95,2.06,9.37,5.15,5.57,6.09,4.82,5.65,3.49,5.43,6.78,6.87,4.67,5.72,2.32,6.59,2,4.07
CCTACTGGGCCACTCAGAGGTCATTGATCATATG,2.81,4.09,4.52,0.238,3.98,3.57,3.49,1.52,2.96,5.13,5.18,-0.186,-0.561,1.94,5.1,1.83,4.46,0.374,3.28
ACTAGTTGGTCAGCTGAGGTAACACACAATTCGG,1.15,-0.066,0.00608,0.472,0.41,0.76,0.156,0.214,-0.00453,1.07,1.11,0.194,0.609,0.0938,0.509,-0.174,1.3,-0.362,1.03
ACTCGGAGGACAAAGGTCAGAACTACGCCAGTGA,3.87,4.07,1.47,1.03,4.61,7.34,7.11,4.87,7.69,0.613,3.35,0.492,-0.388,4.36,3.9,0.428,4.98,2.66,4.04
TAGCCTCGGTCATTCAGGGGCCAGTATAGAAAGC,1.19,1.14,0.485,0.157,0.242,-0.061,-0.248,-0.569,-0.514,-0.712,0.476,0.246,-0.322,0.0789,-0.0122,-0.574,0.667,-0.375,2.68
CCTAGATGGTCAGGAGGTCACACACCGGATATGA,3.84,3.42,2,0.565,4.14,3.01,3.58,1.24,2.41,1.16,2.88,0.417,0.0962,3.94,4.14,1.76,4.94,2.24,3.54
CCTAGTGGGTCAGGAGGTCACACACCGGATATGA,4.27,4.06,1.62,0.0765,5.31,7.91,6.77,4.29,6.31,5.23,7.22,0.727,0.445,3.37,4.62,0.774,5.66,1.06,4.42
